Source: PubChem BioAssay
This is one part of a sample in which hits are shown more often than they occur.
Pf Dd2 growth – blocks in vitro growth of P. falciparum Dd2 | actives 4.3% (n = 120,000) | Potency, µM (series often up to 28.9 µM), hits mostly inhibitors | P. falciparum Dd2 growth, SYBR Green, 72 h; active means well fitted inhibition curve with a large enough effect; further: nearly all actives have a fitted effect of over 65% in size
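Readout: SYBR Green fluorescence, 485 nm excitation, 535 nm emission, after ~16 h lysis at 37C. Before that, Dd2-infected red cells (2.5% hematocrit) grew 72 h with compound, 29 uM top final concentration.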
Each line names hits and unclear results; the compound was inactive in the other large screens.

O=C(C1CC1)N1CCCC(c2nc(C3CCOCC3)no2)C1 (centres undefined)	none
COc1ccc(C(=O)Nc2ccc3n(c2=O)C[C@H]2C[C@@H]3CN(S(=O)(=O)c3ccc(OC)cc3)C2)cc1	none
CC(=O)N1CCC(NC[C@@H]2C=C(C)[C@H](Cc3nc4ccc(C)cc4[nH]3)C[C@H]2C(C)C)CC1	Pf Dd2 growth 11.2µM
CC1(C(=O)NCc2ccsc2)CCOCC1	none
CCOc1ccc2c(n1)CCN(C(=O)Cc1cccc(C)c1)C2	Pf Dd2 growth 10µM
COc1cc(CN2CCC[C@H]2c2nc(-c3ccc(-c4ccncc4)nc3)no2)cc(OC)c1OC	Pf Dd2 growth 5.01µM
Cn1cc(CN[C@H]2C[C@H]3C(=O)NC[C@@H](CCC(=O)N4CCc5ccccc54)N3C2)c2ccccc21	none
COc1ccc(CNC(=O)CCc2conc2-c2ccc(C)cc2)cc1	none
COCCNC(=O)c1nc(-c2ccc(OC)cc2)c2ccccn12	none
COc1cc(NC(=O)Cn2c(-c3cnccn3)nc(C)c(CCO)c2=O)cc(OC)c1	none
Cc1cccc(CNC(=O)c2c(OCC(C)C)cc(=O)n3c2CCCCC3)c1	none
Cc1cccc(Cn2c(=O)n(Cc3ccccc3)c(=O)c3oc4ccccc4c32)c1	none
CCOC(=O)c1ccc(NC(=O)c2c(NCc3ccc(OC)c(OC)c3OC)sc3c2CCC(C)C3)cc1 (centres undefined)	Pf Dd2 growth 10µM
CC(=O)N1CCC([C@@H]2CN(C(=O)CCCc3ccccc3)C[C@H]2CO)CC1	none
CC(C)c1ccc(-c2noc(SCC(=O)N(C)c3ccc(F)cc3)n2)cc1	Pf Dd2 growth 0.794µM
CN1C[C@@H](NC(=O)c2cccnc2)C[C@H]1c1nc(-c2ccncc2)no1	none
O=C1CO[C@H]2CCN(Cc3ccncc3)CC[C@@H]2N1Cc1ccccc1	none
COc1ccc(CNc2nc3ccccc3c3nc(-c4ccccc4)nn23)cc1	none
CN(Cc1ccccc1C(F)(F)F)C(=O)c1ccc(F)cc1	none
COc1cccc(NC(=O)c2ccc3c(c2)CCN3S(C)(=O)=O)c1	none
O=C1CC(c2ccccc2)N(C(=O)C2CC2)CCCN(C(=O)c2c[nH]c3ccccc23)CCN1 (centres undefined)	none
C#CCNC(=O)C[C@@H]1C[C@@H](C(C)C)[C@H](CNC(=O)c2ccccn2)C=C1C	none
O=C(CCn1nnc(-c2ccccc2)n1)N1CCCC2(CCNCC2)CC1	none
CCc1nn(-c2ccc(F)cc2)c(Oc2ccccc2)c1CCC(=O)N(C)C(C)C	none
CC[C@H]1CN(C(C)=O)CC[C@H]1CC(=O)Nc1ccccc1	none
COCC(=O)N[C@H]1C[C@@H](c2nc(-c3ccc4c(c3)OCO4)no2)N(C)C1	none
CN1[C@@H](CCC(=O)N2CCOCC2)CNC(=O)[C@H]2NCC[C@H]21	none
CCN1CCN(C(=O)c2ccc3nccn3c2)CC1	none
COc1cccc(-c2nc3cnccn3c2NCCC(=O)Nc2cccc(Cl)c2)c1	none
COc1ccc(CCc2nc3nccc(-c4ccncc4)n3n2)cc1OC	none
COc1cccc(NC(=O)NC[C@H]2O[C@@H](CO)[C@@H](O)[C@H]2N2CCN(c3ccc(F)cc3)CC2)c1	none
CC1CCCN1C(=O)c1cc(-c2cnn(C(C)C)c2)nc2cc(F)ccc12 (centres undefined)	none
COCCNC(=O)c1nc2nc(-c3ccccc3)c(Cl)cc2n1C	none
O=C(CC1CCCN(c2cnn(CC3CC3)c(=O)c2)C1)NCCN1CCCCC1 (centres undefined)	none
CC(C)NC(=O)c1ccc(-c2nnc3ccc(NC(=O)C4CCC4)cn23)cc1	Pf Dd2 growth 3.98µM
c1cnc(-c2nc(Cn3cc(C4CCOC4)nn3)cs2)nc1 (centres undefined)	none
O=C1NC2(CCN(Cc3ccc(OC(F)(F)F)cc3)CC2)COc2ccccc21	Pf Dd2 growth 2.2µM
COCc1nn(CC(=O)N2CCc3sccc3C2)c(=O)n1-c1ccccc1	none
COc1cc(-c2onc(C)c2C(=O)NCCSC)cc(OC)c1OC	none
Cc1cc(S(=O)(=O)C(CNC(=O)c2ccc(OC(C)C)cc2)c2cccs2)ccc1F (centres undefined)	Pf Dd2 growth 5.01µM
Cc1ccncc1C(=O)N1CCCC(c2nc(-c3cccnc3)no2)CCNC(=O)CC1 (centres undefined)	none
NC(=O)[C@@H]1C[C@H](Oc2cccnc2)CN1S(=O)(=O)Cc1ccccc1F	none
Cc1ccc(C2Cn3nnc(-c4noc(-c5cccc(N(C)C)c5)n4)c3CO2)cc1 (centres undefined)	none
Cc1ccc(-c2nc3ccccc3n3c(-c4ccccc4)c4c(=O)n(C)c(=O)n(C)c4c23)cc1	none
CN(C)C[C@@H]1CN(S(C)(=O)=O)C[C@H]1NC(=O)c1c(F)cccc1Cl	none
Cc1cc(CN2CCC3(CC2)CC(=O)c2ccc(Cl)cc2O3)no1	none
CN1C[C@H](NCc2cccnc2)CCC[C@@H](C(=O)NC2CC2)CC1=O	none
CC(C)c1ccc(C(=O)N2CCC(Cc3nc(-c4ccc(F)cc4)no3)CC2)cc1	none
O=C(C1CC1)N1CCC(N2C(=O)C(OCC3CC3)C23CCOCC3)CC1 (centres undefined)	none
CCCn1cc(S(=O)(=O)c2ccc(OC)cc2)c(=O)c2cc(F)c(N3CCCC(C)C3)cc21 (centres undefined)	Pf Dd2 growth 11.2µM
COc1ccc(NC(=O)c2c(OC)cc(=O)n3c2CCCC3)c(C)c1	none
COc1ccccc1CC(=O)N[C@@H]1CN(C)C[C@H]1CN(C)C	none
COc1ccc(OC)c(S(=O)(=O)N[C@H]2CO[C@H]3[C@@H]2OC[C@H]3OC(=O)Nc2ccc(Oc3ccccc3)cc2)c1	none
CC1=C[C@@H](CNCc2ccccn2)[C@H](C(C)C)C[C@H]1Cc1nnc(-c2ccccc2F)o1	Pf Dd2 growth 3.16µM
Cc1ccc(C(=O)N2CC(C(=O)NCCc3ccncc3)C3(CCOCC3)C2)cc1C (centres undefined)	none
Cc1cc(C)c(NC(=O)Cn2cccc2-c2nc(-c3ccccc3)no2)c(C)c1	none
COc1ccc(CN2CCc3nc(C)nc(-c4ccc(O)cc4)c3C2)cc1	none
O=C1CCC2(C(=O)NCCCN3CCOCC3)CCCC=C2N1c1ccccc1 (centres undefined)	none
O=C1CC2CCCC(C1)N2C(=O)N1CCCC1	none
O=C1[C@@H]2C[C@@H](CN2Cc2ccnc3ccccc23)Oc2ccccc2N1CC1CC1	none
O=C(Cn1ccn2nc(-c3ccc(F)cc3)c(CO)c2c1=O)N1CCN(c2ccccc2F)CC1	none
COc1ccc(N2C(=O)C3(CCCCC3)C2C(=O)NCCCN2CCCC2)cc1 (centres undefined)	Pf Dd2 growth 4.47µM
CCCNC(=O)N1CCCC1c1nc(CCOCC2CC2)no1 (centres undefined)	none
COc1ccc(CN2CCc3nc(C(=O)Nc4ccc(Cl)cc4)oc3CC2)cn1	Pf Dd2 growth 2.51µM
CC(=O)NC[C@@H]1C=C(C)[C@H](Cc2nc3ccccc3n2C)C[C@H]1C(C)C	none
COc1ccc2[nH]c3c(c2c1)CCNC31CCN(C(=O)c2ccncc2)CC1	none
CCc1ccc(NC(=O)CSc2nc3ccccc3nc2Cc2ccc(C)cc2)cc1	none
CN(C)c1nc2c(c(=O)[nH]1)CCN(Cc1ccccc1Cl)CC2	none
CC(C)CC(=O)NC1CCN(c2cn[nH]c(=O)c2)CC1	none
Cc1ccc(Cl)cc1N1CCN(C(=O)C2CCN(S(=O)(=O)c3cccc4nonc34)CC2)CC1	Pf Dd2 growth 6.3µM
COc1ccc(CN2CCn3c(nnc3C3CCCNC3)C2)cc1 (centres undefined)	none
